Assay results reported in PubChem BioAssay (NCATS).
Results filed as inconclusive are left out. A call without a number means that no potency is given here. Values without a mark were called inactive. Calls of active or inactive are those of the source. The call rests on the fitted dose curve; in most records, active means well fitted inhibition curve with a large enough effect; inconclusive means small, poorly fitted or top-dose-only effect; inactive means flat fitted curve, though single readings scatter.

Key:
[1] = qHTS profiling for inhibitors of Plasmodium falciparum proliferation (AID 504749); further: nearly all actives have a fitted effect of over 60% in size; conditions: P. falciparum in erythrocytes, SYBR Green DNA, 72 h
Outline: (§1)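 Three-day growth assay of blood-stage parasites in erythrocytes (0.3% parasitemia, 2.5% hematocrit) at 37 C, 5% CO2, quantified by SYBR Green DNA staining after overnight detergent lysis.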

3D7 = assay: as above; conditions: P. falciparum in erythrocytes, SYBR Green DNA, 72 h; series mostly up to 28.7 µM
Outline: as §1

7G8 = assay: as above; conditions: P. falciparum in erythrocytes, SYBR Green DNA, 72 h; series mostly up to 28.7 µM
Outline: as §1

AA1029 = assay: as above; conditions: P. falciparum in erythrocytes, SYBR Green DNA, 72 h; series mostly up to 28.7 µM
Outline: as §1

AS120 = assay: as above; conditions: P. falciparum in erythrocytes, SYBR Green DNA, 72 h; series mostly up to 28.7 µM
Outline: as §1

ATS189 = assay: as above; conditions: P. falciparum in erythrocytes, SYBR Green DNA, 72 h; series mostly up to 28.7 µM
Outline: as §1

ATS95 = assay: as above; conditions: P. falciparum in erythrocytes, SYBR Green DNA, 72 h; series mostly up to 28.7 µM
Outline: as §1

C2A = assay: as above; conditions: P. falciparum in erythrocytes, SYBR Green DNA, 72 h; series mostly up to 28.7 µM
Outline: as §1

CP185 = assay: as above; conditions: P. falciparum in erythrocytes, SYBR Green DNA, 72 h; series mostly up to 28.7 µM
Outline: as §1

CP191 = assay: as above; conditions: P. falciparum in erythrocytes, SYBR Green DNA, 72 h; series mostly up to 28.7 µM
Outline: as §1

CP192 = assay: as above; conditions: P. falciparum in erythrocytes, SYBR Green DNA, 72 h; series mostly up to 28.7 µM
Outline: as §1

CP194 = assay: as above; conditions: P. falciparum in erythrocytes, SYBR Green DNA, 72 h; series mostly up to 28.7 µM
Outline: as §1

CP201 = assay: as above; conditions: P. falciparum in erythrocytes, SYBR Green DNA, 72 h; series mostly up to 28.7 µM
Outline: as §1

CP203 = assay: as above; conditions: P. falciparum in erythrocytes, SYBR Green DNA, 72 h; series mostly up to 28.7 µM
Outline: as §1

CP211 = assay: as above; conditions: P. falciparum in erythrocytes, SYBR Green DNA, 72 h; series mostly up to 28.7 µM
Outline: as §1

CP217 = assay: as above; conditions: P. falciparum in erythrocytes, SYBR Green DNA, 72 h; series mostly up to 28.7 µM
Outline: as §1

CP237 = assay: as above; conditions: P. falciparum in erythrocytes, SYBR Green DNA, 72 h; series mostly up to 28.7 µM
Outline: as §1

CP238 = assay: as above; conditions: P. falciparum in erythrocytes, SYBR Green DNA, 72 h; series mostly up to 28.7 µM
Outline: as §1

CP215 = assay: as above; conditions: P. falciparum in erythrocytes, SYBR Green DNA, 72 h; series mostly up to 28.7 µM
Outline: as §1

[2] = at 28.7 µM (top of the series), parasite line A
[3] = at 28.7 µM (top of the series), parasite line B
Potency means the concentration at half of the fitted maximal effect.

NC(N)=NCCN1CCCCCCC1
activity, negative = inhibition ([1]; at 12.8 µM (top of the series), parasite line A): 4.56% | activity, negative = inhibition ([1]; at 12.8 µM (top of the series), parasite line B): 10.2% | Potency (3D7): inactive | Potency (7G8): inactive | Potency (AA1029): inactive | Potency (AS120): inactive | Potency (ATS189): inactive | Potency (ATS95): inactive | Potency (C2A): inactive | Potency (CP185): inactive | outcome (CP191): inactive | outcome (CP192): inactive | outcome (CP194): inactive | outcome (CP201): inactive | Potency (CP203): inactive | outcome (CP211): inactive | outcome (CP217): inactive | Potency (CP237): inactive | Potency (CP238): inactive

Cc1ccc(C(C)C)c(O)c1
activity, negative = inhibition [1, 2]: 4.16% | activity, negative = inhibition [1, 3]: -10.5% | Potency (3D7): inactive | Potency (7G8): inactive | Potency (AA1029): inactive | Potency (AS120): inactive | Potency (ATS189): inactive | Potency (ATS95): inactive | Potency (C2A): inactive | Potency (CP185): inactive | outcome (CP191): inactive | outcome (CP192): inactive | outcome (CP194): inactive | outcome (CP201): inactive | Potency (CP203): inactive | outcome (CP211): inactive | Potency (CP215): inactive | outcome (CP217): inactive | Potency (CP237): inactive | Potency (CP238): inactive

Cc1ncc(CO)c(CN)c1O
activity, negative = inhibition [1, 2]: 7.32% | activity, negative = inhibition [1, 3]: 18.3% | Potency (3D7): inactive | Potency (7G8): inactive | Potency (AA1029): inactive | Potency (AS120): inactive | Potency (ATS189): inactive | Potency (ATS95): inactive | Potency (C2A): inactive | Potency (CP185): inactive | outcome (CP191): inactive | outcome (CP192): inactive | outcome (CP194): inactive | outcome (CP201): inactive | Potency (CP203): inactive | outcome (CP211): inactive | outcome (CP217): inactive | Potency (CP237): inactive | Potency (CP238): inactive

O=c1[nH]cnc2nc[nH]c12
activity, negative = inhibition [1, 2]: -7.68% | activity, negative = inhibition [1, 3]: 15.5% | Potency (3D7): inactive | Potency (7G8): inactive | Potency (AA1029): inactive | Potency (AS120): inactive | Potency (ATS189): inactive | Potency (ATS95): inactive | Potency (C2A): inactive | Potency (CP185): inactive | outcome (CP191): inactive | outcome (CP192): inactive | outcome (CP194): inactive | outcome (CP201): inactive | Potency (CP203): inactive | outcome (CP211): inactive | Potency (CP215): inactive | outcome (CP217): inactive | Potency (CP237): inactive | Potency (CP238): inactive

CCCCCCCCCCOc1cc2c(=O)c(C(=O)OCC)c[nH]c2cc1OCC
Potency ([1]; parasite line A): 0.9 nM (active) | Potency ([1]; parasite line B): 2.2 nM (active) | Potency (3D7): 2.2 nM (active) | Potency (7G8): 2.8 nM (active) | Potency (AA1029): 2.5 nM (active) | Potency (AS120): 2 nM (active) | Potency (ATS189): 1.3 nM (active) | Potency (ATS95): 2.8 nM (active) | Potency (C2A): 10 nM (active) | Potency (CP185): 2.2 nM (active) | outcome (CP192): inactive | outcome (CP217): inactive | Potency (CP237): 3.5 nM (active) | Potency (CP238): 2.8 nM (active)

O[C@@H]1CO[C@H]2[C@@H]1OC[C@@H]2O
activity, negative = inhibition [1, 2]: 8.49% | activity, negative = inhibition [1, 3]: 1.12% | Potency (3D7): inactive | Potency (7G8): inactive | Potency (AA1029): inactive | Potency (AS120): inactive | Potency (ATS189): inactive | Potency (ATS95): inactive | Potency (C2A): inactive | Potency (CP185): inactive | outcome (CP191): inactive | outcome (CP192): inactive | outcome (CP194): inactive | outcome (CP201): inactive | Potency (CP203): inactive | outcome (CP211): inactive | Potency (CP215): inactive | outcome (CP217): inactive | Potency (CP237): inactive | Potency (CP238): inactive

CC1CCN(CCCC(=O)c2ccc(F)cc2)CC1
activity, negative = inhibition [1, 2]: 12.5% | activity, negative = inhibition [1, 3]: 9.34% | Potency (3D7): inactive | Potency (7G8): inactive | Potency (AA1029): inactive | Potency (AS120): inactive | Potency (ATS189): inactive | Potency (ATS95): inactive | Potency (C2A): inactive | Potency (CP185): inactive | outcome (CP191): inactive | outcome (CP192): inactive | outcome (CP194): inactive | outcome (CP201): inactive | Potency (CP203): inactive | outcome (CP211): inactive | Potency (CP215): inactive | outcome (CP217): inactive | Potency (CP238): inactive

CC(=O)OCC(COC(C)=O)OC(C)=O
activity, negative = inhibition [1, 2]: 4.58% | activity, negative = inhibition [1, 3]: 8.38% | Potency (3D7): inactive | Potency (7G8): inactive | Potency (AA1029): inactive | Potency (AS120): inactive | Potency (ATS189): inactive | Potency (ATS95): inactive | Potency (C2A): inactive | Potency (CP185): inactive | outcome (CP191): inactive | outcome (CP194): inactive | outcome (CP201): inactive | Potency (CP203): inactive | outcome (CP211): inactive | Potency (CP215): inactive | outcome (CP217): inactive | Potency (CP237): inactive | Potency (CP238): inactive

CCN(CC)CC1CCCCN1CC(=O)N1c2ccccc2C(=O)Nc2cccnc21 (centres undefined)
activity, negative = inhibition [1, 2]: 6.16% | activity, negative = inhibition [1, 3]: 1.05% | Potency (3D7): inactive | Potency (7G8): inactive | Potency (AA1029): inactive | Potency (AS120): inactive | Potency (ATS189): inactive | Potency (ATS95): inactive | Potency (C2A): inactive | Potency (CP185): inactive | outcome (CP191): inactive | outcome (CP192): inactive | outcome (CP194): inactive | outcome (CP201): inactive | Potency (CP203): inactive | Potency (CP215): inactive | outcome (CP217): inactive | Potency (CP237): inactive | Potency (CP238): inactive

O=C(O)CNC(=O)c1ccccc1I
activity, negative = inhibition [1, 2]: 6.37% | activity, negative = inhibition [1, 3]: 11.3% | Potency (3D7): inactive | Potency (7G8): inactive | Potency (AA1029): inactive | Potency (AS120): inactive | Potency (ATS189): inactive | Potency (ATS95): inactive | Potency (C2A): inactive | Potency (CP185): inactive | outcome (CP191): inactive | outcome (CP192): inactive | outcome (CP194): inactive | outcome (CP201): inactive | Potency (CP203): inactive | outcome (CP211): inactive | Potency (CP215): inactive | outcome (CP217): inactive | Potency (CP237): inactive | Potency (CP238): inactive
